Measured values published in PubChem BioAssay (Tox21).
Results filed as inconclusive are left out. Where a call stands in place of a potency, no number is given. Calls of active or inactive are those of the source. Unless noted, the call rests on the fitted dose curve; in most records, active means well fitted curve in the direction sought with a large enough effect in the repeat runs; inconclusive means weak or mixed curves; inactive means no such curve, though single readings can be large; an effect the other way counts as inactive or inconclusive.

How the values were obtained:
[1] = qHTS assay to identify small molecule antagonists of the thyroid receptor (TR) signaling pathway (AID 743065); further: nearly all actives have a fitted effect of over 55% in size; further: potency means the concentration at half of the fitted maximal effect
How it was run: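 GH3.TRE-Luc rat pituitary cells (two TREs driving luciferase) were dosed with compound, then stimulated with 1 nM T3 (final) for 23.5 h at 37 C. ONE-Glo luminescence was the read-out, with CellTiter-Fluor fluorescence as the cytotoxicity counter-screen.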

[2] = system: thyroid hormone receptor (rat, GH3 cells); assay: qHTS assay to identify small molecule agonists of the thyroid receptor (TR) signaling pathway (AID 743066; calls by dose curve)
[3] = target: Estrogen receptor (Homo sapiens) (UniProt P03372); assay: qHTS assay to identify small molecule antagonists of the estrogen receptor alpha (ER-alpha) signaling pathway (AID 743069; active means well fitted curve in the direction sought with a large enough effect in the signal ratio in the repeat runs, not every such curve was filed as active; the % refers to the signal ratio; further: potency means the concentration at half of the fitted maximal effect)
How it was run: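 Beta-lactamase FRET fluorescence is read after 2 hr at room temperature with LiveBLAzer B/G substrate. Before that, ER-alpha-bla HEK293 cells sit 4 hr after plating, then receive compound plus 17beta-estradiol and incubate 18 hr at 37C.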

[4] = qHTS assay to identify small molecule antagonists of the estrogen receptor alpha (ER-alpha) signaling pathway - cell viability counter screen (AID 743074; calls by dose curve;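 further: HEK293 cells carrying ER-alpha-UAS-bla reporter stimulated with 17beta-estradiol; nearly all actives have a fitted effect of over 45% in size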)
[5] = target: Estrogen receptor (Homo sapiens) (UniProt P03372); assay: qHTS assay to identify small molecule agonists of the estrogen receptor alpha (ER-alpha) signaling pathway (AID 743075; calls by dose curve;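 further: HEK293 GripTite cells with ER-alpha and UAS-driven beta-lactamase reporter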)
[6] = target: Estrogen receptor (Homo sapiens) (UniProt P03372); assay: qHTS assay to identify small molecule agonists of the estrogen receptor alpha (ER-alpha) signaling pathway using the BG1 cell line (AID 743079); further: nearly all actives have a fitted effect of over 20% in size
[7] = qHTS assay to identify small molecule antagonists of the estrogen receptor alpha (ER-alpha) signaling pathway using the BG1 cell line (AID 743080; calls by dose curve; further: series mostly up to about 70 µM; nearly all actives have a fitted effect of over 25% in size)
How it was run: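 Antagonist mode: compounds in DMSO were pinned onto BG1-Luc-4E2 cells alongside 17beta-estradiol agonist, incubated 21.5 h, and ERE-driven luciferase measured with ONE-Glo. Cytotoxicity was multiplexed using CellTiter-Fluor fluorescence.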

[8] = qHTS assay to identify small molecule antagonists of the estrogen receptor alpha (ER-alpha) signaling pathway using the BG1 cell line - cell viability counter screen (AID 743081);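 further: compound given together with 17beta-estradiol as the ER stimulus; series mostly up to about 70 µM; nearly all actives have a fitted effect of over 45% in size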
[9] = target: Aromatase (Homo sapiens) (UniProt P11511); assay: qHTS assay to identify aromatase inhibitors (AID 743083); further: series mostly up to about 70 µM; nearly all actives have a fitted effect of over 55% in size
[10] = qHTS assay to identify small molecule antagonists of the thyroid receptor (TR) signaling pathway - cell viability counter screen (AID 743064); further: nearly all actives have a fitted effect of over 50% in size; further: potency means the concentration at half of the fitted maximal effect
How it was run: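 GH3.TRE-Luc cells, 4 h pre-plating; cpd + T3 1 nM final; 37 °C 23.5 h; CellTiter-Fluor 30 min; fluorescence read.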

Sequence of Aromatase (Homo sapiens) (P11511 whole entry, looked up): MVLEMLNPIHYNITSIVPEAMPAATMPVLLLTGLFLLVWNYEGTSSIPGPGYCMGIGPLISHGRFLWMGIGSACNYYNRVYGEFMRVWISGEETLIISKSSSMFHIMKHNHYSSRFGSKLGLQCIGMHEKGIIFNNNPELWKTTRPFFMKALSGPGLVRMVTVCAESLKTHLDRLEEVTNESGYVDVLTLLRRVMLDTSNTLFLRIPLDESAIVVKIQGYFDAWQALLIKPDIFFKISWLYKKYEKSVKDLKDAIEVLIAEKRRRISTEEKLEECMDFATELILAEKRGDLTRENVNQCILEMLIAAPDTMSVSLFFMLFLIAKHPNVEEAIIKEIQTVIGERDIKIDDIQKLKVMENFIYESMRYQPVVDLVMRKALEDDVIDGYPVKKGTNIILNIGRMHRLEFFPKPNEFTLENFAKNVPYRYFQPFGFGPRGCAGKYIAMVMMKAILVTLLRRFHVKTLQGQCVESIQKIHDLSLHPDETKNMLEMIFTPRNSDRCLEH
Sequence of Estrogen receptor (Homo sapiens) (P03372 whole entry, looked up): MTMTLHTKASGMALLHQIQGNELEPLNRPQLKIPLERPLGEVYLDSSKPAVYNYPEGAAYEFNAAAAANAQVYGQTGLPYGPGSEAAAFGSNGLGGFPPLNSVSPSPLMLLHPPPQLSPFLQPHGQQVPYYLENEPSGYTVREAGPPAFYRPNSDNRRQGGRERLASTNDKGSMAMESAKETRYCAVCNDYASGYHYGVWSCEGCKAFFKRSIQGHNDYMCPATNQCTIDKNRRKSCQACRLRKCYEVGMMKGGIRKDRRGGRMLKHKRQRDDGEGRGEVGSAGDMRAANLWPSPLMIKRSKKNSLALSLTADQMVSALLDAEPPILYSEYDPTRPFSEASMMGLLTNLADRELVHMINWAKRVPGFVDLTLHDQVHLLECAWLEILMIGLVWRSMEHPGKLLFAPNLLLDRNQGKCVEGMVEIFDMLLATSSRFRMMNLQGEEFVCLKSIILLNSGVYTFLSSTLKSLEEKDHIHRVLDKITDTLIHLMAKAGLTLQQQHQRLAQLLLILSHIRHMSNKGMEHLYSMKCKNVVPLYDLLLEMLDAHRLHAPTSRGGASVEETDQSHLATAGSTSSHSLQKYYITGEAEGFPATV

SMILES | Potency [1] | outcome [2] | Potency [3] | Potency [4] | Potency [5] | Potency [6] | Potency [7] | Potency [8] | Potency [9] | Potency [10]
c1cnccn1 | inactive | inactive | inactive | inactive | inactive | inactive | inactive | inactive | inactive | –
CCC(C)[O-].CCC(C)[O-].CCOC(=O)/C=C(/C)[O-].[Al+3] | – | – | – | inactive | – | – | – | inactive | – | inactive
CC(C)(C)NSc1nc2ccccc2s1 | – | – | inactive | inactive | inactive | inactive | inactive | inactive | – | inactive
Cc1c(C)c2c(c(C)c1OC(=O)c1cccnc1)CC[C@@](C)(CCC[C@H](C)CCC[C@H](C)CCCC(C)C)O2 | inactive | inactive | inactive | inactive | inactive | inactive | inactive | inactive | inactive | –
O=C(O)Cc1ccccc1Nc1c(Cl)cccc1Cl | inactive | inactive | inactive | inactive | inactive | inactive | inactive | inactive | inactive | –
Nc1ccc(NCCO)c([N+](=O)[O-])c1 | – | inactive | – | inactive | – | – | – | – | inactive | 54.5 µM (active)
Cc1nc(-c2ccc(Cl)cc2)oc1COC(C)(C)C(=O)O | – | inactive | – | inactive | – | – | – | inactive | – | inactive
COc1ccc2cc1Oc1ccc(cc1)C[C@H]1c3c(cc4c(c3Oc3cc5c(cc3OC)CCN(C)[C@@H]5C2)OCO4)CCN1C | – | – | inactive | inactive | inactive | inactive | inactive | – | inactive | 13.3 µM (active)
OC[C@H]1O[C@H](O[C@H]2O[C@H](CO)[C@@H](O)[C@H](O)[C@H]2O)[C@H](O)[C@@H](O)[C@@H]1O | – | inactive | – | inactive | – | – | – | – | inactive | inactive
O=[N+]([O-])c1ccc(O)cc1C(F)(F)F | 21.7 µM (active) | – | – | – | – | – | – | – | – | –
CCCC(=O)OCCc1ccccc1 | – | – | – | inactive | – | – | – | inactive | inactive | inactive
CCCCCCOC(=O)C(C)CC (stereo not drawn) | inactive | inactive | inactive | inactive | inactive | inactive | inactive | inactive | inactive | –
COCCOc1cc2cc(C(=O)NC3CCN(C(C)C)CC3)n(CC(=O)Nc3ccc(Cl)cn3)c2cn1 | – | inactive | – | inactive | – | – | – | inactive | inactive | 60.4 µM (active)
O=c1oc2cc(O)ccc2c2oc3cc(O)ccc3c12 | – | – | – | – | – | – | – | inactive | inactive | inactive
OC[C@@H](O)[C@@H](O)CO | inactive | inactive | inactive | inactive | inactive | inactive | inactive | inactive | inactive | –
COC(=O)Nc1nc2ccc(C(=O)c3ccccc3)cc2[nH]1 | – | – | inactive | – | – | inactive | inactive | inactive | inactive | 0.285 µM (active)
CN1CCN(Cc2cc(-c3ccc4[nH]c(=O)oc4c3)co2)[C@@H](c2ccc(F)cc2)C1 | – | – | 47.1 µM [inhibitor] (active) | inactive | inactive | – | – | – | – | 46.7 µM (active)
Nc1nc(-c2ccccc2)cs1 | – | – | – | inactive | – | – | – | inactive | inactive | inactive
CC(=O)c1ccc(C(C)=O)cc1 | – | inactive | – | inactive | – | – | – | inactive | inactive | inactive
CCCNCCC | – | inactive | – | – | – | – | – | inactive | inactive | inactive
O[C@@H]([C@H](O)[C@H](O)CBr)[C@H](O)CBr | inactive | inactive | inactive | inactive | inactive | inactive | inactive | inactive | inactive | –
O=C1CCc2cc(OCCCCc3nnnn3C3CCCCC3)ccc2N1 | inactive | inactive | inactive | inactive | inactive | inactive | – | inactive | inactive | –
OCCN1CCN(CCCN2c3ccccc3Sc3ccc(C(F)(F)F)cc32)CC1 | – | – | inactive | inactive | inactive | inactive | inactive | inactive | – | 6.68 µM (active)
CCN(CCN)c1cccc(C)c1 | inactive | inactive | inactive | inactive | inactive | inactive | inactive | inactive | inactive | –
